GLS inh = blocks human kidney-isoform glutaminase activity. AID 624170. O94925. GLS enzymatic activity, qHTS titration. Potency, µM (titrated, usually from 45.5 µM), usual class: inhibitors. 0.21% of 410,000 active
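Two-point fluorescence kinetic (t0, 30 min RT) for hKGA; glutamate detected via glutamate oxidase–HRP–Amplex Red. Substrate: 1 mM L-glutamine solution; buffer 45 mM KH2PO4, pH 8.2.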
G9a block = blocks human histone lysine methyltransferase G9a | Q96KQ7 | Potency, µM (series often up to 102 µM), most hits filed as inhibitors | 8.8% of 350,000 active | G9a H3K9 monomethylation, AlphaScreen, 2 h; also: nearly all actives have a fitted effect of over 75% in size
Target sequence (Q96KQ7 913-1193 limits assumed): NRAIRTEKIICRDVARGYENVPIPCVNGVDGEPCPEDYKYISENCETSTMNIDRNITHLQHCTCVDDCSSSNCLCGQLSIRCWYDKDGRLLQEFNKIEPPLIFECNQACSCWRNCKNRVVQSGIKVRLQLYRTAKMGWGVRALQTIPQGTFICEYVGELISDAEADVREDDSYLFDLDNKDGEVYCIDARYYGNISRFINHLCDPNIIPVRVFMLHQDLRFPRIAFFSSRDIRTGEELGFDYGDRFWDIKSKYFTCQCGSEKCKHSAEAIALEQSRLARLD
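AlphaScreen detection with an anti-monomethyl H3K9 antibody quantified product after a 2 h room-temperature reaction containing 500 nM biotinylated H3K9 peptide, 20 µM SAM and 20 nM enzyme, which had been preincubated 15 min with compound.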
JMJD2A Tudor inh = blocks the human JMJD2A Tudor domain | AlphaScreen JMJD2A-Tudor / H3K4me3 peptide binding | 4.4% of 390,000 active | Potency, µM (series often up to 114 µM), usual class: inhibitors | O75164; also: nearly all actives have a fitted effect of over 50% in size
BAZ2B block = BAZ2B (human) inhibition; Q9UIF8; AlphaScreen BAZ2B-H3K14Ac peptide displacement; Potency, µM (top dose mostly 114 µM), usual class: inhibitors; 4.4% of 360,000 active; AID 504333; also: nearly all actives have a fitted effect of over 60% in size
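Complex of BAZ2B and biotin-H3K14Ac (50 nM apiece) forms over 30 min at RT, then faces library compounds up to 110 uM for another 30 min; AlphaScreen beads added, 20 min dark incubation, luminescence read.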
HP1b chromo inh = HP1-beta chromodomain-methylated histone interaction inhibition. P83916. AlphaScreen HP1-beta / biotin-H3K9me3 peptide binding. Potency, µM (series often up to 114 µM), hits mostly inhibitors. 0.56% of 390,000 active; also: nearly all actives have a fitted effect of over 70% in size
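Compound inhibition of the preformed complex between 50 nM HP1-beta and 50 nM biotinylated H3K9me3 peptide was read by AlphaScreen. Buffer was PBS pH 7.4 with 0.01% Tween-20. Incubations ran 30 min at room temperature, with 10 ug/mL donor/acceptor beads.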
JMJD2E inh-1 = inhibitors of human JMJD2E demethylase, 8HQ series round 1; shares compounds with BAZ2B block; JMJD2E demethylase, FDH-coupled NADH fluorescence; Potency, µM (top dose mostly 57 µM), hits mostly inhibitors; 89% of 130 active
Target sequence (B2RXH2 1-337 limits assumed): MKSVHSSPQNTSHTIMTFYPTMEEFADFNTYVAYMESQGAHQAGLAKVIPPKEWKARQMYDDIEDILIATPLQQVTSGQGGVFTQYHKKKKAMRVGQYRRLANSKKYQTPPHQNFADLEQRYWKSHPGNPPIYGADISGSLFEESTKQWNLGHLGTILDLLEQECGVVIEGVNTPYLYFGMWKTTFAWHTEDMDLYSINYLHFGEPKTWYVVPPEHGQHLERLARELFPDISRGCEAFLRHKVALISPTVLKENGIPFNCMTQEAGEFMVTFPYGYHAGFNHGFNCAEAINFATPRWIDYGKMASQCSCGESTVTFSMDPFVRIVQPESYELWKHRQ
JMJD2E inh-2 = JMJD2E (human) demethylase inhibition, confirmation | shares compounds with JMJD2A Tudor inh | Recombinant JMJD2E, FDH-coupled NADH fluorescence (FDH is formaldehyde dehydrogenase) | Potency, µM (top dose mostly 56.8 µM), usual class: inhibitors | 93% of 140 active
FDH counter = counter-screen for JMJD2E inhibitors: Pseudomonas putida formaldehyde dehydrogenase. shares compounds with JMJD2A Tudor inh. FDH enzyme assay, NADH fluorescence kinetic. Potency, µM (highest dose often 56.7 µM), actives largely listed as inhibitors. 10% of 140 active
JMJD2E MS inh = human KDM4E demethylase inhibition; Potency, µM, hits mostly inhibitors; AID 2688; recombinant JMJD2E demethylation, MALDI-TOF-MS; shares compounds with JMJD2A Tudor inh; 90% of 45 active;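 active = compounds whose IC50 for blocking JMJD2E demethylation is below 100 µM; inconclusive = dose dependent effect but IC50 above 100 µM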
Large screens that a line does not name were inactive (follow-up assays come after a bar, where shown). Compounds with a hit are over-represented: about 10% of the library has one in this group of screens. Unless noted, calls follow the shape of the dose curve; as a rule, active = well fitted curve in the direction sought with a large enough effect; inconclusive = small, poorly fitted or top-dose-only effect, or another doubt; inactive = no such curve, though single readings can be large; an effect the other way counts as inactive or inconclusive.

CC1=CC(=O)Nc2ncccc2O1	none (no result: G9a block, JMJD2A Tudor inh, BAZ2B block, HP1b chromo inh)
O=C(Nc1ccc(O)c2ncccc12)c1ccccc1F	JMJD2A Tudor inh 28.2µM (no result: GLS inh, G9a block, BAZ2B block, HP1b chromo inh) | JMJD2E inh-1 7.08µM | JMJD2E inh-2 7.08µM | FDH counter inactive | JMJD2E MS inh 24.8
Oc1ccc(CNc2cccc(F)c2F)c2cccnc12	G9a block 1.12µM, BAZ2B block 39.8µM (no result: GLS inh, JMJD2A Tudor inh, HP1b chromo inh) | JMJD2E inh-1 2.51µM | JMJD2E inh-2 2.51µM | FDH counter inactive
Oc1ccc(-c2nn[nH]n2)c2cccnc12	JMJD2A Tudor inh 14.1µM (no result: GLS inh, G9a block, BAZ2B block, HP1b chromo inh) | JMJD2E inh-1 2.89µM | JMJD2E inh-2 2.57µM | FDH counter inactive | JMJD2E MS inh 25.7
C=C(C)Cn1c(SCC(=O)Nc2cc(C)ccc2C)nc2sc3c(c2c1=O)CCCC3	none
CC(C)OC(=O)C(C(=O)OC(C)C)=C1SC=CS1	none (no result: JMJD2A Tudor inh, BAZ2B block, HP1b chromo inh)
CC(C)c1ccc(NC(=O)CSC2=Nc3ccccc3C3=NC(CC(=O)NCc4ccc(F)cc4)C(=O)N23)cc1 (stereo not given)	GLS inh inconclusive, JMJD2A Tudor inh inconclusive
Oc1ccc(-c2ccccc2F)c2cccnc12	JMJD2A Tudor inh 79.4µM (no result: GLS inh, G9a block, BAZ2B block, HP1b chromo inh) | JMJD2E inh-1 inconclusive | JMJD2E inh-2 9.13µM | FDH counter inactive | JMJD2E MS inh 34.4
CCOc1ccc(NC(=O)CN2CCN(C(=O)c3ccco3)CC2)cc1S(=O)(=O)N1CCCC1	none
CN(Cc1ccco1)Cc1ccc(O)c2ncccc12	G9a block 1.41µM, BAZ2B block 3.16µM | JMJD2E inh-1 3.16µM | JMJD2E inh-2 3.16µM | FDH counter inactive
N#Cc1c(-c2cccnc2)cc(-c2ccccc2)nc1N	none (no result: G9a block)
COc1cccc(/C=N/Nc2nc3ccccc3[nH]2)c1O	JMJD2A Tudor inh inconclusive (no result: G9a block)
CC(C)OCCCNC(=O)C(=O)Nc1c2c(nn1-c1ccccc1)CS(=O)(=O)C2	G9a block inconclusive
CN(C)C1CCN(Cc2cc(COCc3ccccc3)c3cccnc3c2O)C1 (stereo not given)	JMJD2A Tudor inh 31.6µM, BAZ2B block 10µM | JMJD2E inh-1 11.5µM | JMJD2E inh-2 7.94µM | FDH counter inactive
O=C(Nc1cccc(C(F)(F)F)c1)N1CCC(CN2CCCCCC2)CC1	G9a block inconclusive
Oc1cccc2cc(NCc3ccccc3F)cnc12	none (no result: GLS inh, G9a block, JMJD2A Tudor inh, BAZ2B block, HP1b chromo inh) | JMJD2E inh-1 32.4µM | JMJD2E inh-2 20.4µM | FDH counter inactive
COc1cccc(-c2nc(C(=O)NCC3CCCO3)cc3c2[nH]c2ccccc23)c1 (stereo not given)	none
Oc1cc(Nc2ccc(N3CCCCC3)cc2)cc2cccnc12	BAZ2B block 35.5µM (no result: GLS inh, JMJD2A Tudor inh, HP1b chromo inh) | JMJD2E inh-1 28.2µM | JMJD2E inh-2 28.2µM | FDH counter inactive | JMJD2E MS inh 34.4
COC(=O)c1c(-c2cccnc2)csc1NC(=O)c1ccc2c(c1)OCO2	none (no result: G9a block)
C/C(=N\NC(=O)c1c(C)nc2ccccn12)c1ccccc1F	BAZ2B block inconclusive
Cc1cccc(C=Nc2ccc3c(c2)oc2ccccc23)c1O	BAZ2B block inconclusive
Oc1ccc(CCc2ccccc2F)c2cccnc12	none (no result: GLS inh, G9a block, BAZ2B block, HP1b chromo inh) | JMJD2E inh-1 10µM | JMJD2E inh-2 12.9µM | FDH counter inactive | JMJD2E MS inh 28.7
Oc1ccc(NCc2ccccc2F)c2cccnc12	JMJD2A Tudor inh 50.1µM (no result: GLS inh, G9a block, BAZ2B block, HP1b chromo inh) | JMJD2E inh-1 inconclusive | JMJD2E inh-2 2.57µM | FDH counter inactive | JMJD2E MS inh 19.1
Oc1ccc(Nc2ccccc2F)c2cccnc12	JMJD2A Tudor inh 22.4µM (no result: GLS inh, G9a block, BAZ2B block, HP1b chromo inh) | JMJD2E inh-1 7.08µM | JMJD2E inh-2 7.08µM | FDH counter inactive | JMJD2E MS inh 22.3
COc1ccc2[nH]c(=O)c(CN(c3ccccc3)S(=O)(=O)c3ccccc3)cc2c1	none
Oc1cccc2cc(CNc3ccccc3F)cnc12	none (no result: GLS inh, G9a block, JMJD2A Tudor inh, BAZ2B block, HP1b chromo inh) | JMJD2E inh-1 inconclusive | JMJD2E inh-2 3.24µM | FDH counter inactive
Oc1c(CN2CCCCC2)cc(COCc2ccccc2)c2cccnc12	G9a block inconclusive, JMJD2A Tudor inh 20µM, BAZ2B block 6.31µM | JMJD2E inh-1 3.98µM | JMJD2E inh-2 3.98µM | FDH counter inactive
Cc1ccc(NC(=O)CSc2nnc(NC3CC3)s2)cc1S(=O)(=O)N1CCOCC1	none (no result: G9a block, JMJD2A Tudor inh, BAZ2B block, HP1b chromo inh)
Oc1ccc(CNc2ccc(F)cc2F)c2cccnc12	JMJD2A Tudor inh 20µM (no result: GLS inh, G9a block, BAZ2B block, HP1b chromo inh) | JMJD2E inh-1 2.29µM | JMJD2E inh-2 5.76µM | FDH counter inactive | JMJD2E MS inh 42
CC1(C)CC(=O)N(CC(=O)NCc2ccccc2)c2ccccc2S1(=O)=O	none
COc1cccc(C(=O)NCC(c2ccc(N(C)C)cc2)N2CCCC2)c1OC (stereo not given)	G9a block inconclusive
O=C(c1ccc(-c2cc(O)c3ncccc3c2)cc1)N1CCNCC1	JMJD2A Tudor inh 20µM, BAZ2B block 7.94µM | JMJD2E inh-1 15.8µM | JMJD2E inh-2 15.8µM | FDH counter inactive
O=S(=O)(Nc1ccc(O)c2ncccc12)c1ccccc1F	JMJD2A Tudor inh 25.1µM (no result: G9a block, BAZ2B block, HP1b chromo inh) | JMJD2E inh-1 6.46µM | JMJD2E inh-2 6.46µM | FDH counter inactive | JMJD2E MS inh 4.36

Compound activity (PubChem BioAssay)
